What all share (experiment): DAPPL (digital affinity profiling via proximity ligation, sequencing); 10 mM Tris-HCl pH 7.5, 50 mM NaCl, 1 mM DTT, 4% glycerol, room temperature, 30 min; GST-TFs on glutathione beads, 16-mer random dsDNA library, 0.1% formaldehyde crosslink after washing; high values mean tight binding
Conditions in all cases: protein: recombinant; tags: N-terminal GST; dsDNA, one strand shown

For one experiment, the target named is T1, FLI1 (Homo sapiens, UniProt Q01543 1-452).
T1 sequence: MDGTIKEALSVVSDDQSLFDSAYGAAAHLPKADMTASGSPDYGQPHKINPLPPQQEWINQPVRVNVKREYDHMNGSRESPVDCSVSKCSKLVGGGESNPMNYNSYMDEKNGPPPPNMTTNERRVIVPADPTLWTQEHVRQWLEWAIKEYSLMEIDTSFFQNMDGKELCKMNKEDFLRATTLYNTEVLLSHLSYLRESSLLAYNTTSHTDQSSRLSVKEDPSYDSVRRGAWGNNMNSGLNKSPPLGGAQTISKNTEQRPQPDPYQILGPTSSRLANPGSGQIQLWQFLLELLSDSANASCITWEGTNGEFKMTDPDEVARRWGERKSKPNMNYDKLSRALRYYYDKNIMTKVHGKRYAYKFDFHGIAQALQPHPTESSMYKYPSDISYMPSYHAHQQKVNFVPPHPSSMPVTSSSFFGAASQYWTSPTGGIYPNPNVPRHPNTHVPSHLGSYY
In outline: (§1)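 Pools were built from human transcription factors expressed in yeast as GST fusions, captured on glutathione beads and DNA-barcoded, along with a tag-only sample. Incubation with 200 nmole of a 16-mer random double-stranded DNA library lasted 30 min at room temperature in Tris/NaCl/DTT/glycerol buffer, and was followed by washing, 0.1% formaldehyde crosslinking, proximity ligation, PCR amplification and Illumina NextSeq500 sequencing. Binding signal is the quotient of each hexamer's read frequency for a factor and its frequency for the tag-only sample.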

Another experiment deals with T2, ELK1 (Homo sapiens, UniProt P19419 1-428).
T2 sequence: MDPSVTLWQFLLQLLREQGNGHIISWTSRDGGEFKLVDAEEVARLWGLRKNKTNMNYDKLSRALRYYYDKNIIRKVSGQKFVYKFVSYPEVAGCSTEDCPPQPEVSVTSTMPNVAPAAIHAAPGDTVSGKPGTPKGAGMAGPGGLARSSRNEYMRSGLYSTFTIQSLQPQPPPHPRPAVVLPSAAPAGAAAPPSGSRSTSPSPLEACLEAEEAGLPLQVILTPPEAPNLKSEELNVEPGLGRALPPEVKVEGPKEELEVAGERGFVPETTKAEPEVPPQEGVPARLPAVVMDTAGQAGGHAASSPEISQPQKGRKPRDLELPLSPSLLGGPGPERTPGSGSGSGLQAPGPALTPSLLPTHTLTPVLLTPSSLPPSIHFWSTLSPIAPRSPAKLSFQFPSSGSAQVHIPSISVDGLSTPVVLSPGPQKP
The method, boiled down: as §1

Another experiment has as its target T3, GABPA (Homo sapiens, UniProt Q06546 1-454).
T3 sequence: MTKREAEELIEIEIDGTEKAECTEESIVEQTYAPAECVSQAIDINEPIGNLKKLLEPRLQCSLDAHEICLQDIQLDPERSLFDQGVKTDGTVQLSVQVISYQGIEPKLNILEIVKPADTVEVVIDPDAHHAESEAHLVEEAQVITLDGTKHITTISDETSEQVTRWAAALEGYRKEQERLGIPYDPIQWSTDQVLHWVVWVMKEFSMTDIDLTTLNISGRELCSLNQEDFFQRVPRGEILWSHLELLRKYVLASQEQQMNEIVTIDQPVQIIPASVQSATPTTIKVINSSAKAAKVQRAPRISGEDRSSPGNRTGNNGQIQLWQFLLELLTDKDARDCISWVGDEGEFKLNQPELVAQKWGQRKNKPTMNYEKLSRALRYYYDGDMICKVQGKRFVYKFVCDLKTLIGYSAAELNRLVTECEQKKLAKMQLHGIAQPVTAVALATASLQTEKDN
In outline: as §1

The next experiment addresses T4, ERG (Homo sapiens, UniProt P11308 1-479).
T4 sequence: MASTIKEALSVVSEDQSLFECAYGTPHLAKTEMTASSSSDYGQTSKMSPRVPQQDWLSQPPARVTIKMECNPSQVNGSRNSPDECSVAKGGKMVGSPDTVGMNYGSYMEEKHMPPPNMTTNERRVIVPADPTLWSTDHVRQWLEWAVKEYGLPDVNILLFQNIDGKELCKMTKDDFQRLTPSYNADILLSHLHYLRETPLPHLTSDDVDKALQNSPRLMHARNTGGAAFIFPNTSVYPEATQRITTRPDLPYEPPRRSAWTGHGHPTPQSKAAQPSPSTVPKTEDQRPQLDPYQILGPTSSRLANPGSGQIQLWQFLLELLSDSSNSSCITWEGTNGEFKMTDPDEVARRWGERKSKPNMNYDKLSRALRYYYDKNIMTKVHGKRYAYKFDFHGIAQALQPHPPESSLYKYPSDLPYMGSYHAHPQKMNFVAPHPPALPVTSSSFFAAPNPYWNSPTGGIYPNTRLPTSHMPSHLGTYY
The method, boiled down: as §1

A further experiment addresses ELF1 (Homo sapiens, UniProt P32519 1-619). In outline:
as §1

For another experiment, the target named is T5, EHF (Homo sapiens, UniProt Q9NZC4 1-300).
T5 sequence: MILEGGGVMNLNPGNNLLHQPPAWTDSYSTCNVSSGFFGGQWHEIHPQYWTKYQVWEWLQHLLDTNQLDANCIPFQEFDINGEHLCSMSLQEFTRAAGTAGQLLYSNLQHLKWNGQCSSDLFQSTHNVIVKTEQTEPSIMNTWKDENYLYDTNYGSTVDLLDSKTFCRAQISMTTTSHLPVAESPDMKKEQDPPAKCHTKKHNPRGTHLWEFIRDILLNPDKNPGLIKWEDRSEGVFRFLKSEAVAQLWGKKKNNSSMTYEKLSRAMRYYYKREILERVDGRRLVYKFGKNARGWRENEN
The method, boiled down: as §1

A further experiment addresses SPI1 (Homo sapiens, UniProt P17947 1-270). In outline:
as §1

Another experiment addresses SPIB (Homo sapiens, UniProt Q01892 1-262). The method, boiled down:
as §1

A further experiment has as its target T6, ELK3 (Homo sapiens, UniProt P41970 1-407).
T6 sequence: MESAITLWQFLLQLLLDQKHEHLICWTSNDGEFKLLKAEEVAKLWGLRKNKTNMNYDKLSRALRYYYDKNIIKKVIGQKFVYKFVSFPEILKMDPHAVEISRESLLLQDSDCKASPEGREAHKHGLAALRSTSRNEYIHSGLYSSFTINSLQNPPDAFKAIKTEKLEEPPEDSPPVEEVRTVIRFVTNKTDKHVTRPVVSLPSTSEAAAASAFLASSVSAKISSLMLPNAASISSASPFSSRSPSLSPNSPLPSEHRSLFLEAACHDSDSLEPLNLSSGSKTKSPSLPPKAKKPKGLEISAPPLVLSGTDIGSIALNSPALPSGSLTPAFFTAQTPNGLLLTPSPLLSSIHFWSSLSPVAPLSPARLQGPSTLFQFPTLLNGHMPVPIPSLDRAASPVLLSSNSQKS
In outline: as §1

Another experiment deals with T7, FEV (Homo sapiens, UniProt Q99581 1-238).
T7 sequence: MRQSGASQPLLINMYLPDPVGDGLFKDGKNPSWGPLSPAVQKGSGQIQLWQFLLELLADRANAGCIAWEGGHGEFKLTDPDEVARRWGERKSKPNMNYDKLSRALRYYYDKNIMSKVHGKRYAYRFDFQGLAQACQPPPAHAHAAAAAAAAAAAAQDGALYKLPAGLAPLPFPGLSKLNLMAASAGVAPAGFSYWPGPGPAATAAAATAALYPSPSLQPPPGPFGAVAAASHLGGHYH
In outline:
as §1

In the next experiment the target is ETV5 (Homo sapiens, UniProt P41161 1-510). In outline: as §1
Sequence of ETV5 (P41161 whole entry): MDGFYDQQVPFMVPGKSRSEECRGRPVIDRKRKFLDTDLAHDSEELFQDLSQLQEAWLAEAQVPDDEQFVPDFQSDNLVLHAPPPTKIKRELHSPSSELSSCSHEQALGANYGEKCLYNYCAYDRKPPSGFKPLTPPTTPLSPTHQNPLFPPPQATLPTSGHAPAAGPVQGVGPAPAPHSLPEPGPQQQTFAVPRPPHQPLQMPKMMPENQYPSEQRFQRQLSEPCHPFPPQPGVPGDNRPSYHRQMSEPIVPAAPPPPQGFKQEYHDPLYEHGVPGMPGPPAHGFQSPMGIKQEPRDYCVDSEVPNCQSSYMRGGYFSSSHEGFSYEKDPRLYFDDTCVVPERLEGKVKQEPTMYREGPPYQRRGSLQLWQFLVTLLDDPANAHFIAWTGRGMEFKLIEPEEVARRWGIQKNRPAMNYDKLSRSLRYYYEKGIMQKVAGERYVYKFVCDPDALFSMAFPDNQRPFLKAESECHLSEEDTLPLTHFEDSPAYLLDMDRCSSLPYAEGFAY
The target of another experiment is ELF4 (Homo sapiens, UniProt Q99607 1-663). The method, boiled down: as §1
Sequence of ELF4 (Q99607 whole entry): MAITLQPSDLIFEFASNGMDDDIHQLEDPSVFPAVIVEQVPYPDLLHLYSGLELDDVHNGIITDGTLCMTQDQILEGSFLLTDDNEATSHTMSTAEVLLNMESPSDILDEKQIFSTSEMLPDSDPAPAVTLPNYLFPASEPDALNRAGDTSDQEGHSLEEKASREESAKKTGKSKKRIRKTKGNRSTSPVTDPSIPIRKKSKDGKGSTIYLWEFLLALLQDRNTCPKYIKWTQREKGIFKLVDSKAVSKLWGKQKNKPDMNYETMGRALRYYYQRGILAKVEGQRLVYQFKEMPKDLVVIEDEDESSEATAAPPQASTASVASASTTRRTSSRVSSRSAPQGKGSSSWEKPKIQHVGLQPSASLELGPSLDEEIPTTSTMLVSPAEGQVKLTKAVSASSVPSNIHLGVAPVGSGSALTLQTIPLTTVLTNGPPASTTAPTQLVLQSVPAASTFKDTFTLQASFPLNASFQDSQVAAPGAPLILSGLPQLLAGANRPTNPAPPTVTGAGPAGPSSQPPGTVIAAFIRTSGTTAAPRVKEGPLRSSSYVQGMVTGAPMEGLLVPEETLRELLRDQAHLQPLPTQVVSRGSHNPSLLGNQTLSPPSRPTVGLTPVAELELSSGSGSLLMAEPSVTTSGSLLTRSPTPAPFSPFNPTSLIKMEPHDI
A further experiment concerns the target ETV1 (Homo sapiens, UniProt P50549 1-477). In outline:
as §1

For the next experiment, the target named is T8, ERF (Homo sapiens, UniProt P50548 1-548).
T8 sequence: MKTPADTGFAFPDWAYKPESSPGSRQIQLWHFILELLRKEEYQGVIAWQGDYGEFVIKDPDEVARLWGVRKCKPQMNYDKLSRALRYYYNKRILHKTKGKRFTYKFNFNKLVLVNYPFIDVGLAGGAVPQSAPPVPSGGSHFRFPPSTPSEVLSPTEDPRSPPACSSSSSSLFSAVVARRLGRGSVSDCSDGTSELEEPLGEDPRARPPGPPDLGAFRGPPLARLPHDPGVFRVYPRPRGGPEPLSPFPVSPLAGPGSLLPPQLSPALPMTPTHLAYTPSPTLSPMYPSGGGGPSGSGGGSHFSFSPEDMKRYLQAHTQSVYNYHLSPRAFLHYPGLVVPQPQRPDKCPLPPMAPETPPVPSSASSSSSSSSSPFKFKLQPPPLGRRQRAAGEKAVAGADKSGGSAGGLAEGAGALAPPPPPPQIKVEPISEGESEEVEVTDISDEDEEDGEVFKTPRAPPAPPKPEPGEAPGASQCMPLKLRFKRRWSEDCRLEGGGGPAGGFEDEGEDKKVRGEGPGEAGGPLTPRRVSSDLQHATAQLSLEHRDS
In outline: as §1

The target of the next experiment is T9, ETV3L (Homo sapiens, UniProt Q6ZN32 1-361).
T9 sequence: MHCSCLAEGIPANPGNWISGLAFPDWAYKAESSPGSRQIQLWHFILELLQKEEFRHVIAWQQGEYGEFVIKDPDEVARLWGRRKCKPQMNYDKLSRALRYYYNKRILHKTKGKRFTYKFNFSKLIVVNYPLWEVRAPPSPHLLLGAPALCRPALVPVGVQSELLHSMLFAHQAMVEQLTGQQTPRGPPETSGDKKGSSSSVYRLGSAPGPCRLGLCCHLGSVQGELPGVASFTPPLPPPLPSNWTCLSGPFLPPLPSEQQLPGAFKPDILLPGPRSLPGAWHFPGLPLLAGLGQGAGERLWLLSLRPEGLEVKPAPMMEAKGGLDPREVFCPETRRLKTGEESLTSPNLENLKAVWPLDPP
The method, boiled down:
as §1

The target of a further experiment is T10, ETS2 (Homo sapiens, UniProt P15036 1-469).
T10 sequence: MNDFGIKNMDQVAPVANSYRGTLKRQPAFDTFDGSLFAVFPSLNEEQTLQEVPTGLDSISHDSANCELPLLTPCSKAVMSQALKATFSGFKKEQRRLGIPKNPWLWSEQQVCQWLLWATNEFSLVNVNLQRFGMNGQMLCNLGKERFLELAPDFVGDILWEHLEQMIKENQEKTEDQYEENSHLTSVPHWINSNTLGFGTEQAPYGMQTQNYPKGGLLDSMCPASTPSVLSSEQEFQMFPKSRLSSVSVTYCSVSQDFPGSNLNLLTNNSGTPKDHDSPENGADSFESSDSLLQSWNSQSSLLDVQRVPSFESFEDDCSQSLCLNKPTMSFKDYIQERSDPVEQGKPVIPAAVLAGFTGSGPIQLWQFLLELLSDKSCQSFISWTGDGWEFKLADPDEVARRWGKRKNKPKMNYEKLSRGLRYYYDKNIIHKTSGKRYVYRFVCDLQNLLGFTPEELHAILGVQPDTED
In outline:
as §1

Another experiment deals with T11, ELF5 (Homo sapiens, UniProt Q9UKW6-2 1-255).
T11 sequence: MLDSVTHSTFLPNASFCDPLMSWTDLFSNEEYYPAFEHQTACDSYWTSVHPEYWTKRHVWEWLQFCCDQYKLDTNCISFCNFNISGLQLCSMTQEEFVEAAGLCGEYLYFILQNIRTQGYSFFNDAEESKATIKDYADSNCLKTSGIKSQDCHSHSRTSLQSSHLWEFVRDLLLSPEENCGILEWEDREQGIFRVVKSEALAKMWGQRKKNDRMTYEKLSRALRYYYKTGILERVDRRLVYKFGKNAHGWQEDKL
In outline:
as §1

For the next experiment, the target named is T12, ETV3 (Homo sapiens, UniProt P41162-2 1-143).
T12 sequence: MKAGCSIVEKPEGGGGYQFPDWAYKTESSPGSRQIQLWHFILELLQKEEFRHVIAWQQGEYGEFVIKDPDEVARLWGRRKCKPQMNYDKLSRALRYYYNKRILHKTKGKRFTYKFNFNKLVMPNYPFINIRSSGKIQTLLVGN
The method, boiled down: as §1

A further experiment has as its target ETV6 (Homo sapiens, UniProt P41212 1-452). In outline: as §1

Sequence of SPIB (Q01892 whole entry): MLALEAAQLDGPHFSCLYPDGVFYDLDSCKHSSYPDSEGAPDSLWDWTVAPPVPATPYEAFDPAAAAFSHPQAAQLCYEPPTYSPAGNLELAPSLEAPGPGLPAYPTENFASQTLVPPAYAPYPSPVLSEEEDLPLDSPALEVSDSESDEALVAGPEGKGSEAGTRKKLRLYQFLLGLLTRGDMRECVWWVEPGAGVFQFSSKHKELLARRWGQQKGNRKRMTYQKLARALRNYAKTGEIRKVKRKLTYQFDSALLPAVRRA
Sequence of ELF1 (P32519 whole entry): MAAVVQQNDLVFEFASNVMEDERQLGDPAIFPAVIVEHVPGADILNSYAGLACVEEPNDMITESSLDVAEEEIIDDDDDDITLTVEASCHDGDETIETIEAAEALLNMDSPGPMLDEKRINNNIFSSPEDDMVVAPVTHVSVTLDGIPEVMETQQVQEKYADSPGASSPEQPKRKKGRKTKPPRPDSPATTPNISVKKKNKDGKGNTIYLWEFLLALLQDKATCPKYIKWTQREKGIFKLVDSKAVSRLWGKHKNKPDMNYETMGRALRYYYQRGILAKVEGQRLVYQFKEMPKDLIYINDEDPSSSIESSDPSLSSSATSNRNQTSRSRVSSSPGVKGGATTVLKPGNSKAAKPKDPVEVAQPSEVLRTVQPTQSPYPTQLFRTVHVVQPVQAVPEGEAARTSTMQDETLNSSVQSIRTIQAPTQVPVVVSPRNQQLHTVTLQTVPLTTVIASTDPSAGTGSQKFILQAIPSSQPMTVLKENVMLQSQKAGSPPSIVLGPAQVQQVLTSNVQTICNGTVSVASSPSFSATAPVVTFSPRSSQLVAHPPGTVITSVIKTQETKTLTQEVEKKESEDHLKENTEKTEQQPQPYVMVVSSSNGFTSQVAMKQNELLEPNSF
Sequence of ETV1 (P50549 whole entry): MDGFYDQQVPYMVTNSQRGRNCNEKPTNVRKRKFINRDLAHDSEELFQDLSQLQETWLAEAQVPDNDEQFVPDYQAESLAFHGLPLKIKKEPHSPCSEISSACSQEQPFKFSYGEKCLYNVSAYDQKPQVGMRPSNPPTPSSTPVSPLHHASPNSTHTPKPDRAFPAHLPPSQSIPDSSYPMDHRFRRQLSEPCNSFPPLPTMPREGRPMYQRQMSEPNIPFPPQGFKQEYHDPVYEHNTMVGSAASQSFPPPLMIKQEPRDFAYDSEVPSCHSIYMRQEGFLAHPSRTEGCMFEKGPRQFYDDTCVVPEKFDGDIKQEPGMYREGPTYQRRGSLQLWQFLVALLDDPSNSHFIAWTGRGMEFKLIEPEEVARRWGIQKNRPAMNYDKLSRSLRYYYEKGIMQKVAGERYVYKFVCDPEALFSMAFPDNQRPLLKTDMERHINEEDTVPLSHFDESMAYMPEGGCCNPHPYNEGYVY
Sequence of ETV6 (P41212 whole entry): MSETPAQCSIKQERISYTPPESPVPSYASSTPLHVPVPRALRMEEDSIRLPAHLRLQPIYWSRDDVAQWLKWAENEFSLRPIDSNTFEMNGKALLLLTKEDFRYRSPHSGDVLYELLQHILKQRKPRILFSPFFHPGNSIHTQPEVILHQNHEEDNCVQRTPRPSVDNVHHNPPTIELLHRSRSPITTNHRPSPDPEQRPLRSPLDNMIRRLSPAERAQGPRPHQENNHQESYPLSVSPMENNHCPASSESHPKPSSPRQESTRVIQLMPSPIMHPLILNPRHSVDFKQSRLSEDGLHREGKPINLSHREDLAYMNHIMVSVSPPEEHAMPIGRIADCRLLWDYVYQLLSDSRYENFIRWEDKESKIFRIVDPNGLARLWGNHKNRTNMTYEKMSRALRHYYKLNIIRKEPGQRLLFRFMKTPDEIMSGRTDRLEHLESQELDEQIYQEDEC

For ACGACC, the binding signal was 1.18 fold enrichment (6-mer frequency, TF over GST control) in the experiment with FLI1; 1.21 fold enrichment (6-mer frequency, TF over GST control) in the experiment with ELK1; 1.11 fold enrichment (6-mer frequency, TF over GST control) with GABPA; 1.1 fold enrichment (6-mer frequency, TF over GST control) with ERG; 1.21 fold enrichment (6-mer frequency, TF over GST control) in the experiment with ELF1; 1.1 fold enrichment (6-mer frequency, TF over GST control) with EHF. Further, the binding signal was 1.03 fold enrichment (6-mer frequency, TF over GST control) with SPI1; 1.07 fold enrichment (6-mer frequency, TF over GST control) with SPIB; 1.31 fold enrichment (6-mer frequency, TF over GST control) in the experiment with ELK3; 1.22 fold enrichment (6-mer frequency, TF over GST control) with FEV; 1.17 fold enrichment (6-mer frequency, TF over GST control) with ETV5; 1.26 fold enrichment (6-mer frequency, TF over GST control) with ELF4. Further, the binding signal with ETV1 was 1.2 fold enrichment (6-mer frequency, TF over GST control); with ERF, 1.11 fold enrichment (6-mer frequency, TF over GST control); with ETV3L, 1.18 fold enrichment (6-mer frequency, TF over GST control); with ETS2, 1.15 fold enrichment (6-mer frequency, TF over GST control); in the experiment with ELF5 it was 1.17 fold enrichment (6-mer frequency, TF over GST control); with ETV3, 1.24 fold enrichment (6-mer frequency, TF over GST control). Besides, the binding signal in the experiment with ETV6 is 1.19 fold enrichment (6-mer frequency, TF over GST control).

Values taken from paper PMC7862700, “An all-to-all approach to the identification of sequence-specific readers for epigenetic DNA modifications on cytosine”.
